The whole screen tested about 5,500 compounds, of which about 2,000 (36%) were called active. Another 18% or so got no clear call; they are omitted. Cut-off read from the data, not from the text of the source: active = normalized growth mostly below about 0.91 (no sharp cut-off); inconclusive = no clear call, values can overlap the other calls; inactive = mostly above about 0.92. Some of the results follow.
Assay: chemical genetic growth profiling, strain panel (AID 1159580);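 note: tested at 20 µM; growth read once vehicle control cultures reached saturation at 30 °C; 1 = growth at the plate median or of vehicle wells; lower values mean less growth of the strain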
Conditions: S. cerevisiae deletion strains, growth OD

Measured: normalized growth

CC(=O)O[C@H]1CCC2(C)C3=C(CCC2C1(C)C)[C@@]1(C)CC[C@@H](C(C)CCC=C(C)C)[C@]1(C)CC3 (some centres undefined)
inactive: locus YJL168C, strain set2, active compounds read low 1.06 | locus YJL187C, strain SWE1 (second series), active compounds read low 0.989 | locus YJL187C, strain SWE1, active compounds read low 1.01 | locus YJR043C, strain POL32, active compounds read low 0.941 | locus YJR075W, strain HOC1, active compounds read low 1.04 | locus YKL068W, active compounds read low 1.04 | locus YKL085W, strain MDH1 (second series), active compounds read low 1.03 | locus YKL085W, strain MDH1, active compounds read low 1.03 | locus YKL160W, strain elf1, active compounds read low 1.02 | locus YKR001C, strain vps1, active compounds read low 0.997 | locus YKR026C, strain gcn3, active compounds read low 1.04 | locus YKR091W, strain srl3, active compounds read low 1.03 | locus YLL001W, strain dnm1, active compounds read low 1.03 | locus YLL026W, active compounds read low 1.02 | locus YLL041C, strain sdh2, active compounds read low 1.05 | locus YLR027C, strain aat2, active compounds read low 1.04 | locus YLR039C, strain RIC1, active compounds read low 1.08 | locus YLR058C, strain SHM2, active compounds read low 1.01 | locus YLR102C, strain apc9, active compounds read low 1.05 | locus YLR221C, strain rsa3, active compounds read low 1.03 | locus YLR258W, strain gsy2, active compounds read low 1.04 | locus YLR262C, strain YPT6 (second series), active compounds read low 1.02 | locus YLR262C, strain YPT6, active compounds read low 0.994 | locus YLR268W, strain sec22, active compounds read low 1.02 | locus YLR320W, strain mms22, active compounds read low 1.05 | locus YLR330W, strain CHS5, active compounds read low 1.03 | locus YLR342W, strain FKS1 (second series), active compounds read low 0.953 | locus YLR342W, strain FKS1, active compounds read low 1.04 | locus YLR357W, strain rsc2, active compounds read low 1.04 | locus YLR370C, strain arc18, active compounds read low 1.02 | locus YLR384C, strain iki3, active compounds read low 1.05 | locus YLR418C, strain cdc73, active compounds read low 1.09 | locus YML016C, strain PPZ1, active compounds read low 1.05 | locus YML032C, strain rad52, active compounds read low 0.994 | locus YML120C, strain ndi1, active compounds read low 1.03 | locus YML124C, strain tub3, active compounds read low 1.06 | locus YMR058W, strain fet3, active compounds read low 1.03 | locus YMR078C, strain ctf18, active compounds read low 1.08 | locus YMR125W, strain sto1, active compounds read low 1.03 | locus YMR129W, active compounds read low 1.03 | locus YMR205C, strain PFK2, active compounds read low 1.04 | locus YMR223W, strain ubp8, active compounds read low 1.01 | locus YMR231W, strain pep5, active compounds read low 1 | locus YMR307W, strain GAS1, active compounds read low 0.972 | locus YNL067W, strain RPL9B, active compounds read low 0.969 | locus YNL071W, strain lat1, active compounds read low 1.03 | locus YNL209W, strain ssb2, active compounds read low 1.04 | locus YNL233W, strain BNI4, active compounds read low 1.04 | locus YNL248C, strain rpa49, active compounds read low 1.02 | locus YNL250W, strain rad50, active compounds read low 1.04 | locus YNL271C, strain bni1, active compounds read low 1.05 | locus YNL298W, strain CLA4, active compounds read low 0.986 | locus YNL307C, strain MCK1, active compounds read low 1.07 | locus YNL322C, strain KRE1 (second series), active compounds read low 1.03 | locus YNR049C, strain mso1, active compounds read low 1.03 | locus YNR052C, strain pop2, active compounds read low 0.99 | locus YOL012C, strain htz1 1.57 | locus YOL147C, strain pex11, active compounds read low 1.05 | locus YOR001W, strain rrp6, active compounds read low 1.01 | locus YOR061W, strain CKA2, active compounds read low 0.996 | locus YOR069W, strain VPS5, active compounds read low 1.03 | locus YOR070C, strain gyp1, active compounds read low 1.01 | locus YOR080W, strain dia2, active compounds read low 1.02 | locus YOR083W, strain WHI5, active compounds read low 1.01 | locus YOR106W, strain vam3, active compounds read low 1 | locus YOR136W, strain idh2, active compounds read low 1.04 | locus YOR144C, strain elg1, active compounds read low 1.04 | locus YOR184W, strain ser1, active compounds read low 0.926 | locus YOR265W, strain rbl2, active compounds read low 1.03 | locus YOR270C, strain vph1, active compounds read low 0.999 | locus YOR290C, strain snf2, active compounds read low 1.02 | locus YOR316C, strain cot1, active compounds read low 1.06 | locus YPL051W, strain arl3, active compounds read low 1.01 | locus YPL078C, strain atp4, active compounds read low 1.02 | locus YPL106C, strain sse1, active compounds read low 1.09 | locus YPL240C, strain hsp82, active compounds read low 1.03 | locus YPL241C, strain CIN2, active compounds read low 1.05 | locus YPR119W, strain clb2, active compounds read low 1.06 | locus YPR141C, strain kar3, active compounds read low 1.08 | locus YPR163C, strain tif3, active compounds read low 1.04 | locus YPR167C, strain met16, active compounds read low 1.03 | strain wtn01, active compounds read low 0.997
active: locus YKL009W, strain mrt4, active compounds read low 0.846 | locus YLR371W, strain rom2, active compounds read low 1.1 [resistant]

Source: PubChem BioAssay AID1159580 (chemical genetic matrix, 2015)
